Assay outcomes as filed in PubChem.
The list is not random: actives were taken first. Their share in the collection is about 9.9%.
KDM4E inh = inhibitors of human JMJD2E histone demethylase. JMJD2E catalytic domain, FDH-coupled NADH fluorescence (FDH is formaldehyde dehydrogenase). B2RXH2. hit rate 1.6% among 230,000. Potency, µM (highest dose often 57.1 µM), without a hit: top-dose activity change, negative = inhibition, most hits filed as inhibitors. AID 2147; active = well fitted inhibition curve with a large enough effect, not every such curve was filed as active; inconclusive = small, poorly fitted or top-dose-only effect, or another doubt; inactive = no such curve, though single readings can be large or run the other way;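 also: 0% = wells with enzyme and -100% = buffer wells without enzyme; nearly all actives have a fitted effect of over 50% in size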
HPGD inh = inhibitors of human 15-hydroxyprostaglandin dehydrogenase (HPGD); P15428; purified HPGD, NADH fluorescence kinetic, PGE2 substrate; Potency, µM, without a hit: at the highest dose activity change, negative = inhibition, hits mostly inhibitors; hit rate 4.3% among 150,000; AID 894; active = well fitted inhibition curve with a large enough effect, not every such curve was filed as active; inconclusive = small, poorly fitted or top-dose-only effect, or another doubt; inactive = no such curve, though single readings can be large or run the other way
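20 nM HPGD preincubated 15 min at room temperature with compound in 50 mM Tris-HCl pH 8, 0.01% Tween 20. Started with 1 mM NAD+ and 30 uM prostaglandin E2; NADH fluorescence (360/450 nm) read 5 times over 30-s intervals, last minus first.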
Tau ThT inhib = blocks human tau fibril formation measured by thioflavin T; recombinant tau K18 P301L, heparin-induced fibrillization, ThT fluorescence; hit rate 2.1% among 270,000; P10636; AID 1460; Potency, µM (series often up to 57.4 µM), inactives show at the top dose activity, negative = inhibition, actives largely listed as inhibitors; also: nearly all actives have a fitted effect of over 55% in size
Target sequence (P10636 561-689 P618L limits assumed): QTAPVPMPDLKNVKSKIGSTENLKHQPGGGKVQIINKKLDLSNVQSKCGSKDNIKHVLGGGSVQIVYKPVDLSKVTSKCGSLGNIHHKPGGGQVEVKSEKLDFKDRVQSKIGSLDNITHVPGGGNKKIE
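ThT emission at 510 nm, taken 1 hr after adding 30 uM dye, quantifies aggregates formed when 20 uM heparin acts on human tau K18 P301L for 6 hr at 37 C.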
ALDH1A1 block = ALDH1A1 (human) enzyme inhibition; hit rate 7.3% among 220,000; P00352; Potency, µM (series often up to 75.3 µM), for the others: at the highest dose activity, negative = inhibition, most hits filed as inhibitors; Purified ALDH1A1, NADH fluorescence, propionaldehyde substrate; active = well fitted inhibition curve with a large enough effect, not every such curve was filed as active; inconclusive = small, poorly fitted or top-dose-only effect, or another doubt; inactive = no such curve, though single readings can be large or run the other way;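 also: plate controls were no enzyme wells and a reference inhibitor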
Target sequence (P00352 whole entry, looked up): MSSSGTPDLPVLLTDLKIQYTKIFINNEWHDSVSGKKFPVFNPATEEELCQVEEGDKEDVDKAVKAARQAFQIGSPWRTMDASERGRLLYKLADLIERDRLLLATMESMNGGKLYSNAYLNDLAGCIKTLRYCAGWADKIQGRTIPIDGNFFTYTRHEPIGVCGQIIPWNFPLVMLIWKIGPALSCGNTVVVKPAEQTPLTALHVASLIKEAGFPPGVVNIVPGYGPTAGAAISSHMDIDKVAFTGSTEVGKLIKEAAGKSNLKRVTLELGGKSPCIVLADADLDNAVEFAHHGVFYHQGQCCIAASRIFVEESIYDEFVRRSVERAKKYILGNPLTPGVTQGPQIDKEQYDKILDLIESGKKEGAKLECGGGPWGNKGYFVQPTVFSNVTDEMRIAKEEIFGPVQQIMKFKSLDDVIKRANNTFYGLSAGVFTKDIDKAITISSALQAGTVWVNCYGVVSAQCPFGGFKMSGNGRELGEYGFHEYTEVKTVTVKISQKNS
Tau fluor cs = counter-screen for tau fibril formation inhibitors; tau K18 P301L Alexa594 fluorescence, heparin fibrillization; Potency, µM (doses to about 57.7 µM), for inactives: at the top dose activity change, negative = decrease; hit rate 0.93% among 280,000; also: nearly all actives have a fitted effect of over 55% in size
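Human tau K18 P301L (15 uM unlabeled, 0.24 uM Alexa 594-labeled) in 100 mM sodium acetate pH 7 with 20 uM heparin, 6 hr at 37 C. ThT 30 uM added, 1 hr ambient; Alexa 594 FP and total fluorescence read at 555/632 nm.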
Tau FP inhib = inhibitors of human tau fibril formation. P10636. K18 P301L tau heparin fibrillization, Alexa594 FP, 6 h. Potency, µM (highest dose often 57.7 µM), for inactives: at the highest dose activity, negative = inhibition, usual class: inhibitors. hit rate 0.39% among 280,000. AID 1468; also: nearly all actives have a fitted effect of over 55% in size
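Human K18 P301L fragment (15 uM unlabeled plus 0.24 uM Alexa 594-labeled) in 100 mM sodium acetate pH 7 with compound, aggregation induced by 20 uM heparin for 6 hr at 37 C. ThT (30 uM) added for 1 hr, then Alexa 594 FP read.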
Starred values were filed as active, the others as inactive; ? = inconclusive; . = not tested or not shown; [ ] = dose if it differs, or a comment. Unless noted, calls follow the shape of the dose curve; as a rule, active = well fitted curve in the direction sought with a large enough effect; inconclusive = small, poorly fitted or top-dose-only effect, or another doubt; inactive = no such curve, though single readings can be large; an effect the other way counts as inactive or inconclusive. Unless noted, % is scaled to controls: 0 for no effect and ±100 for the full control effect; potency is read from the fitted curve at half-maximal effect.

SMILES	KDM4E inh	HPGD inh	Tau ThT inhib	ALDH1A1 block	Tau fluor cs	Tau FP inhib
Cn1c(-c2sc3cc(C(F)(F)F)cnc3c2-c2ccccn2)n[nH]c1=S	-13%	.	-9%	35µM*	-3%	-9%
CCOc1ccc(NC(=O)Cn2c(=O)oc3ccccc32)cc1	-6%	10µM*	5%	-8%	-1%	6%
COc1ccc(Cl)cc1NC(=S)N1CCN(c2ccccn2)CC1	4%	.	?	3%	-16%	-4%
Cc1ccc(NC(=O)c2cncc(Br)c2)c(O)c1	-2%	.	1%	-5%	2%	8%
CCOc1ccc(NCC(=O)Nc2ccc(Cl)cc2C)cc1	5%	-5%	?	3.5µM*	-21%	-4%
Oc1ccccc1/C=N/Nc1cc(N2CCCC2)nc(N2CCCC2)n1	?	-5%	?	-7%	?	-5%
COc1ccc2nc3cccc(OC)c3nc2c1	-24%	.	16µM*	?	-26%	?
Cc1ccc(S(=O)(=O)C(CNC(=O)C(=O)NCCc2ccc(F)cc2)c2cccs2)cc1 (stereo not given)	.	.	-2%	.	-8%	-14%
Cc1ccc(C(=O)Nc2ccc3oc(-c4ccc(C(C)(C)C)cc4)nc3c2)cc1	.	.	-7%	.	-9%	-9%
CC(C)Oc1cc(O)c2c(c1)OCC=C2CCC(=O)O	.	-7%	.	-2%[13.5 µM]	.	.
C=C(Br)CN(C)CC(=C)Br	.	-1%	.	-3%[13.5 µM]	.	.
C=C(CO)C1Cc2c(ccc3c2OC2COc4cc(OC)c(OC)cc4C2C3=O)O1 (stereo not given)	-4%	-9%	?	22µM*	-21%	-5%
CC(C)N1C(=O)CC2(CC[N+](C)(CCOC(=O)C(c3ccccc3)c3ccccc3)CC2)C1=O (stereo not given)	-17%	?	-14%	25µM*	1%	-1%
CC(=O)Nc1cccc(C(=O)OC(C(=O)c2ccc(C)c(C)c2)c2ccccc2)c1 (stereo not given)	1%	-20%	5%	-1%	?	16µM*
N#C/C(=C\c1ccc(-c2ccc(C(=O)O)cc2)o1)c1nc2ccccc2[nH]1	28µM*	.	?	-5%	?	-7%
CC(C)(C)c1ccc(OCC2CO2)cc1 (stereo not given)	.	-12%	.	-6%	.	.
O=C(NC(=O)c1ccc(Cl)cc1)OC1CCCCC1	-6%	-11%	4%	8%	7%	9%
Oc1ccc(/C=N/NC(=S)Nc2cccnc2)cc1O	16µM*	-30%	?	?	-29%	-5%
CC(=O)c1cccc(NC(=O)Nc2cnn(Cc3ccc(Cl)cc3Cl)c2)c1	-2%	-17%	-10%	-8%	8.9µM*[quencher]	?
O=C(Cc1cccs1)N1CCN(c2ccc(F)cc2)CC1	2%	-9%	-10%	1%	-8%	-2%
NNC(=O)c1cc(-c2ccc(O)cc2)nc2ccc(Br)cc12	10%	.	-3%	14µM*	?	-5%
CCC(=O)Nc1ccc(Oc2ccc3c(c2)C(=O)NC3=O)cc1	8%	16µM*	-15%	5%	-2%	-4%
CCCc1cc(C(=O)Nc2cc(Br)ccc2O)no1	-1%	?	-7%	4%	-14%	11%
Fc1cccc(C2CCCCN2Cc2nc(C3CC3)no2)c1 (stereo not given)	12%	.	-12%	7%	-16%	-4%
CCCC(=O)N(c1ccc2oc3c(c2c1)CCCC3)S(=O)(=O)c1cc(C)ccc1C	.	.	?	.	-20%	-8%
SMILES	KDM4E inh	HPGD inh	Tau ThT inhib	ALDH1A1 block	Tau fluor cs	Tau FP inhib
C=CCSSSCC=C	-4%	28µM*	9%	13µM*	6%	-1%
CCCCCCN(CCCCCC)C(=O)Cc1c(-c2ccc(Cl)cc2)[nH]c2ccc(Cl)cc12	?	?	-3%	?	-13%	-12%
COc1ccc(C(=O)NCc2ccc3c(c2)CCN3C(C)=O)c(OC)c1	.	.	?	.	1%	-16%
CCC(C)(C)NC(=O)CN(Cc1ccccc1Cl)C(=O)CCC(=O)Nc1cc(C)ccn1	-25%	.	?	14µM*	-6%	-16%
C(=N\Nc1nc(-c2ccccc2)cs1)/c1cccs1	-30%	?	14µM*	-17%	13µM*[quencher]	8%
c1ccc(Cc2nn3c(C4COc5ccccc5O4)nnc3s2)cc1 (stereo not given)	4%	8.9µM*	?	2µM*	-11%	6%
O=C(NCCN1CCOCC1)c1cc(Cl)ccc1[N+](=O)[O-]	10%	-15%	-2%	7%	-3%	2%
CCOc1ccc(C(=O)NCc2nnnn2-c2ccc(C)c(C)c2)cc1OCC	.	.	7%	.	1%	-1%
Cc1ccc(/C=N/n2c(-c3ccncc3)n[nH]c2=S)s1	-17%	.	3%	.	3%	2%
COCCNC(=O)CSc1nnc(-c2ccc(OC)c(OC)c2)c(-c2ccc(OC)c(OC)c2)n1	.	.	-3%	.	-10%	-6%
CCN(C(=O)CSc1nc2nc(C)cc(C)n2n1)c1cccc(C)c1	-1%	25µM*	-1%	?	-12%	-9%
CCOC(=O)c1c(NC(=O)CC(C)C)sc(C(C)=O)c1C	-5%	-15%	0%	?	-3%	3%
COc1ccccc1-n1c(SCC(=O)N2CCCC2)nnc1-c1ccccc1	-5%	.	0%	.	-8%	-6%
COc1ccc(C(=O)NCC(c2cccnc2)N2CCN(c3ccccc3F)CC2)cc1OC (stereo not given)	.	.	-4%	.	-2%	-1%
O=C(Nc1cccc(N=Cc2cc(Cl)cc(Br)c2O)c1)c1ccco1	5%	-13%	16µM*	-1%	-18%	-18%
CC(C)CCNC(=O)[C@@H](c1ccccc1)N1Cc2ccccc2C1=O	.	.	-11%	.	-18%	-20%
O=C(CN1C(=O)/C(=C/c2cccc(Br)c2)SC1=S)Nc1cccnc1	2%	.	?	?	8.9µM*[quencher]	?
CN(CC(=O)c1c(N)n(C)c(=O)n(C)c1=O)c1ccccc1	-2%	.	-6%	8%	-16%	-3%
Cc1cc(C)cc(Nc2cc(C(=O)NCCCN(Cc3ccccc3)C(C)C)c3ccccc3n2)c1	.	.	-16%	.	2.8µM*[quencher]	?
CC(C)(C)NC(=O)CN(C(=O)CN1C(=O)C(=O)c2ccccc21)C(C)(C)C	3%	.	-4%	0.13µM*	-7%	8%
